The record followed here is PubChem BioAssay (Tox21).

Inconclusive results are not listed. Where a call stands in place of a potency, no number is given. Calls of active or inactive are those of the source. The call rests on the fitted dose curve; in most records, active means well fitted curve in the direction sought with a large enough effect in the repeat runs; inconclusive means weak or mixed curves; inactive means no such curve, though single readings can be large; an effect the other way counts as inactive or inconclusive.

Sequence of Androgen receptor (Homo sapiens) (P10275 whole entry, looked up): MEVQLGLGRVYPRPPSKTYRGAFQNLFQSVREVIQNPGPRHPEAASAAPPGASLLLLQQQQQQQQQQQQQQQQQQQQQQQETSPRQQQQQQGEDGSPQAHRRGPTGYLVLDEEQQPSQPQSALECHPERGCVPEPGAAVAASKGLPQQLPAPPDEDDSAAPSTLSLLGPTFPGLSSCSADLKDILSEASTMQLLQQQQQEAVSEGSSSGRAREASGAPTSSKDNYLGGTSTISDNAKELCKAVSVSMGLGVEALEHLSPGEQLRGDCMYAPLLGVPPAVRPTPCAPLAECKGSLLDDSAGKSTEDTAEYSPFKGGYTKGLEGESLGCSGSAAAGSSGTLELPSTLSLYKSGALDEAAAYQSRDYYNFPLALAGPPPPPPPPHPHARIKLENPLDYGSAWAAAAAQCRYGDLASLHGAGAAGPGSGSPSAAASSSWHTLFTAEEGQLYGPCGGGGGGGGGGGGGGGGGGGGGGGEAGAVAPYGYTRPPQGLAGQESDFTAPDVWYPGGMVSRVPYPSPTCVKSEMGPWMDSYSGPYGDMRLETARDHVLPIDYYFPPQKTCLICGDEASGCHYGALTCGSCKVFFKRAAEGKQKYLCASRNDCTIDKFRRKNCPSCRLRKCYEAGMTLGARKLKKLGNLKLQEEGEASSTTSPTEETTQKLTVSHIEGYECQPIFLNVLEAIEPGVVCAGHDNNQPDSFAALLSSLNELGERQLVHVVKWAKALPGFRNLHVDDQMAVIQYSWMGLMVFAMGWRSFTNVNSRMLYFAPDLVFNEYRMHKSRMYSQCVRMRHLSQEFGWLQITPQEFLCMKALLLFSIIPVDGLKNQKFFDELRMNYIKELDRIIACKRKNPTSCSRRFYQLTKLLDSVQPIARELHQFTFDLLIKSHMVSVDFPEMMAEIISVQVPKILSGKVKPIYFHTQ

One assay has as its target Androgen receptor (Homo sapiens) (UniProt P10275). Description: qHTS assay to identify small molecule antagonists of the androgen receptor (AR) signaling pathway using the MDA cell line (AID 743042; further: nearly all actives have a fitted effect of over 55% in size). The note with it: MDA-kb2 AR-luc, MMTV luciferase, R1881 antagonist, 16 h; series mostly up to 70.3 µM. An outline of the steps:
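MDA-kb2 breast carcinoma cells carrying MMTV-luciferase (AR/GR responsive) were co-treated with compounds and the agonist R1881 for 16 h at 37C. Inhibition read as ONE-Glo luminescence; CellTiter-Fluor fluorescence measured in parallel for cytotoxicity.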
On the technique in general: qHTS replaces the single test concentration by a dilution series.
On to `CNC(C)CC1CCCCC1` (stereo not given), for which the Potency result is “inactive”.
Same read-out and setting: in the case of `CN1CC[C@@]23CCCC[C@@H]2[C@@H]1Cc1ccc(O)cc13` it was “inactive”; in that of `CCCCNC(C)(C)[P+](=O)O`, “inactive”.
As to `O=c1ccc2cc(O[C@@H]3O[C@H](CO)[C@@H](O)[C@H](O)[C@H]3O)c(O)cc2o1`, the Potency result was “inactive”.
With `N#CC(C#N)=Cc1cc(O)c(O)c(O)c1`, the Potency entry was “inactive”.
`CCCSc1cc(OC)c(CCN)cc1OC`: the Potency result was “inactive”.
The same measure, in the same setting: in the case of `O=C(O)CCCO` it was “inactive”; in that of `COC(=O)[C@H]1[C@@H](OC(=O)c2ccccc2)C[C@@H]2CC[C@H]1N2C`, “inactive”; in that of `C[C@]12CC[C@H]3[C@@H](CCC4=C(Cl)C(=O)CC[C@@]43C)[C@@H]1CC[C@@H]2O`, “inactive”.
Turning to `C[C@@H]1[C@@H]2Cc3ccc(O)cc3[C@@]1(C)CCN2CC1CC1`, the Potency result is “inactive”.
`C[C@]12CC[C@@H]3c4ccc(OC(=O)N(CCCl)CCCl)cc4CC[C@H]3[C@@H]1CC[C@@H]2OP(=O)(O)O`: the Potency entry is “inactive”.

Tested on in another assay: not listed separately
Kind of assay: qHTS assay to identify small molecule antagonists of the thyroid receptor (TR) signaling pathway - cell viability counter screen (AID 743064). Further: nearly all actives have a fitted effect of over 50% in size. Further: potency means the concentration at half of the fitted maximal effect. The note with it: GH3.TRE-Luc viability, CellTiter-Fluor, 24 h; series mostly up to 70.3 µM. A digest of the protocol:
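In rat pituitary GH3.TRE-Luc reporter cells co-exposed to compound and 1 nM T3 for 23.5 h, cytotoxicity was assessed with CellTiter-Fluor in the same wells, read by fluorescence.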
Regarding `CC(C)=CCN1CC[C@]2(C)c3cc(O)ccc3C[C@H]1[C@H]2C`, the Potency entry was “inactive”.
Take `CN[C@@]1(c2ccccc2Cl)CCCCC1=O`: the Potency entry is “inactive”.
Consider `CCNC1(c2cccs2)CCCCC1=O` (stereo not given), for which the Potency result was “inactive”.
As to `CNC(C)CC1CCCCC1` (stereo not given), the Potency result was “inactive”.
On to `CCC1(c2ccccc2)C(=O)NC(=O)N(C)C1=O` (stereo not given), for which the Potency entry is “inactive”.
For `COc1cc([C@@H]2c3cc4c(cc3[C@@H](O)[C@H]3COC(=O)[C@H]23)OCO4)cc(OC)c1O`, the Potency was 10.6 µM (active).
The same measure, in the same setting: under `CN1CC[C@@]23CCCC[C@@H]2[C@@H]1Cc1ccc(O)cc13` stands “inactive”.
Same read-out and setting: in the case of `CN[C@@H](C)Cc1ccccc1` it was “inactive”; in that of `CCCCNC(C)(C)[P+](=O)O`, “inactive”.
Regarding `O=C1C[C@@H]2OCC=C3CN4CC[C@]56c7ccccc7N1[C@H]5[C@H]2[C@H]3C[C@H]46` (tested in a mixture with another compound), the Potency entry was “inactive”.
The same measure, in the same setting: under `C/C=C(\CC)C(=O)NC(N)=O` stands “inactive”.
Same read-out and setting: under `C[C@]12CCC(=O)C[C@@H]1CC[C@@H]1[C@@H]2CC[C@@]2(C)[C@H]1CC[C@]2(C)O` stands “inactive”; under `N#CC(C#N)=Cc1cc(O)c(O)c(O)c1`, 26.6 µM (active); under `CCCSc1cc(OC)c(CCN)cc1OC`, 29 µM (active).
As to `O=C(O)CCCO`, the Potency result is “inactive”.
As to `O=P1(N(CCCl)CCCl)NC(OO)CCO1` (stereo not given), the Potency entry was “inactive”.
For the compound `COC(=O)[C@H]1[C@@H](OC(=O)c2ccccc2)C[C@@H]2CC[C@H]1N2C`, the Potency entry is “inactive”.
Consider `O=C1CN=C(c2ccccc2)c2cc(Cl)ccc2N1`, for which the Potency result is “inactive”.
Consider `CC(C)[C@H]1C(=O)N2CCC[C@H]2[C@]2(O)O[C@](NC(=O)[C@@H]3C[C@@H]4c5cccc6[nH]cc(c56)C[C@H]4N(C)C3)(C(C)C)C(=O)N12`, for which the Potency was 29.8 µM (active).
For `C[C@]12CC[C@H]3[C@@H](CCC4=C(Cl)C(=O)CC[C@@]43C)[C@@H]1CC[C@@H]2O`, the Potency result is “inactive”.
Regarding `C[C@@H]1[C@@H]2Cc3ccc(O)cc3[C@@]1(C)CCN2CC1CC1`, the Potency result is “inactive”.
Same read-out and setting: in the case of `CC(C)C[C@H]1C(=O)N2CCC[C@H]2[C@]2(O)O[C@](NC(=O)[C@@H]3C[C@@H]4c5cccc6[nH]cc(c56)C[C@H]4N(C)C3)(C(C)C)C(=O)N12` it was 29.8 µM (active); in that of `[H+].[H+].[Hg+2].[O-]B([O-])[O-].[c-]1ccccc1`, 1.06 µM (active); in that of `C=CCC1([C@@H](C)CCC)C(=O)NC(=O)NC1=O`, “inactive”.
Still for that read-out and setting: under `C[C@@H](Cc1ccccc1)NCCC(c1ccccc1)c1ccccc1` stands 11.4 µM (active); under `CC[C@H]1[C@@H]2C[C@H]3[C@@H]4N(C)c5ccccc5[C@]45C[C@@H](C2[C@H]5O)N3[C@@H]1O` (stereo not given in full), “inactive”; under `CC(N)Cc1ccc2c(c1)OCO2` (stereo not given), “inactive”.
Same read-out and setting: under `CN[C@]1(c2ccccc2Cl)CCCCC1=O` stands “inactive”; under `CC(=O)[C@@]1(O)CC[C@H]2[C@@H]3CCC4=CC(=O)CC[C@]4(C)C3(F)[C@@H](O)C[C@@]21C` (stereo not given in full), “inactive”.
